About 360 (0.41%) of roughly 87,000 compounds were called active. The full list was thinned out, with actives kept by preference. Unmarked numbers belong to inactive results. Rule as the data show it: active = cytotoxicity above about 50%; inactive = the rest.
Assay: HT1080 cell viability loss – fluorescence readout (AID 620);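 also: cells exposed to compound overnight then 4 h with Alamar Blue; 0% = vehicle DMSO and 100% = killing control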
Conditions: at 10 µM, active compounds read high

Compound	cytotoxicity
CCOc1ccc(/C=C2/SC(=S)N(n3c(C)ccc3C)C2=O)cc1	-16.1%
CCOC(=O)c1cc(-c2ccc(C)o2)nn1CCC#N	0.3%
COc1cc(C2CC(=O)c3cnc(N4CCN(Cc5ccccc5)CC4)nc3C2)cc(OC)c1OC (stereo not drawn)	52.5% (active)
O=c1cc(N2CCN(Cc3ccccc3)CC2)[nH]c(=O)n1-c1cccc(C(F)(F)F)c1	12.7%
CCC(C(=O)NC1CCCC1)N(Cc1cccs1)C(=O)Cn1nnc(-c2ccc(OC)c(OC)c2)n1 (stereo not drawn)	-0.6%
Cc1c(NC(=O)CSc2ccccn2)c(=O)n(-c2ccccc2)n1C	1.3%
CC1=CC(C)(C)N(C(=O)C(C)N2C(=O)c3ccccc3C2=O)c2ccc(C)cc21 (stereo not drawn)	5.3%
COCCOC(=O)c1[nH]c2c(c1C)C(=O)CC(c1cc(OC)ccc1OC)C2 (stereo not drawn)	-3.5%
COc1cccc(Oc2cn[nH]c2-c2ccc(O)cc2O)c1	55.2% (active)
COc1ccc(C2=NOC(C(=O)NC(C)C)C2)cc1 (stereo not drawn)	-5.6%
COc1ccc(C2=NOC(C(=O)NCc3ccco3)C2)cc1 (stereo not drawn)	6%
COc1ccc(S(=O)(=O)N2c3cc(Cl)ccc3Oc3nc4ccccc4nc32)cc1	70.2% (active)
COc1ccccc1-c1cc(C(F)(F)F)nc(S(=O)(=O)CCCC(=O)N2CCCCC2C)n1 (stereo not drawn)	18.6%
CCN(CC)c1ccc(-c2nn3c(-c4cccnc4)nnc3s2)cc1	2.9%
Cc1nc2ccc(NC(=O)c3ccc(Cl)c(NC(=O)c4cccs4)c3)cc2s1	3.4%
COc1ccc2nc(NCCO)[nH]c2c1	3.7%
C=CCOc1ccc2nc(NC(=O)OC)[nH]c2c1	62.3% (active)
CC(C)(C)c1nc(CN2CCOCC2)ccc1O	-2.2%
CC1=CC(C)(C)N(S(=O)(=O)c2ccc(F)cc2)c2ccccc21	34.7%
COc1ccc(NC(=O)c2cc(CN3C(=O)c4ccccc4C3=O)ccc2OC)cn1	-0.1%
Cc1ncc(S(=O)(=O)c2ccc(Cl)cc2)c(-c2ccccc2)n1	18.2%
CCOC(=O)c1cn(CC(=O)Nc2ccc(C)cc2)nn1	-1.5%
CCCn1c(NCc2ccc(C)o2)nc2ccccc21	0.5%
O=S(=O)(Nc1ccccn1)c1ccc(Cl)cc1	-6.1%

Compound	cytotoxicity
O=C(OCC(=O)N1CCc2ccccc21)c1cccnc1Cl	-2.9%
COCCCNC(=O)CCCC(=O)NCCCOC	-2.4%
Cc1cc(C(=O)NCCCN2CCN(C3CCCCC3)CC2)n(-c2ccccc2)n1	13.2%
Nc1ccc(Br)c2c1C(=O)c1ccccc1C2=O	-18.1%
Cc1ccc(C(C(=O)NCc2ccccc2)N(C(=O)c2csnn2)c2cccc3ccccc23)o1 (stereo not drawn)	-5.1%
CCOc1ccc2nc(-c3ccccc3)[nH]c2c1	66.7% (active)
O=c1[nH]c(=O)n([C@H]2C[C@H](O)[C@@H](CO)O2)cc1C(F)(F)F	4.2%
COc1nc(NCc2ccco2)nc(N2CCC(C)CC2)n1	-3.4%
CCOc1cc(N2CCOCC2)c(OCC)cc1NC(=O)CCS(=O)(=O)c1ccc(Cl)cc1	6.9%
Cc1ccc2cc(CN(Cc3ccco3)C(=O)c3cccs3)c(=O)[nH]c2c1	59.8% (active)
Nc1ccc(C(=O)n2c3ccccc3c3ccccc32)cc1	52.6% (active)
CN(C)CCNC(=O)c1coc(=O)c(Br)c1	-5.5%
Cc1ccnc(NC(=O)c2cc(-n3cnnc3)ccc2Cl)c1	12.1%
COC(=O)C1=C(C)NC2=C(C(=O)CC(c3cccs3)C2)C1c1ccsc1 (stereo not drawn)	16.3%
O=C(CSCc1ccccc1)Nc1ccc(Cl)cn1	20.2%
COc1cc(C(=O)Nc2nc3ccccc3[nH]2)cc(OC)c1OC	-3.2%
CCOC(=O)N1CCN(C(=O)CSc2nc3ccccc3c(=O)n2-c2ccccc2)CC1	5.2%
COC(=O)c1ccc(C)c(NS(=O)(=O)c2ccc3c(c2)OCCO3)c1	51.6% (active)
Cc1ccc(NC(=O)N(CCCN2CCOCC2)Cc2cc3cc4c(cc3[nH]c2=O)OCO4)cc1	-5.1%
O=C1C2ON(c3ccc(Br)cc3)C(c3cccnc3)C2C(=O)N1C1CCCCC1 (stereo not drawn)	1.2%
COC(=O)CN1C(=O)C2(C(C#N)=C(N)Oc3c2c(C)nn3-c2ccccc2)c2ccccc21 (stereo not drawn)	-65.1%
Cc1cc(C)cc(C(=O)N2CC(C)OC(C)C2)c1 (stereo not drawn)	-14.9%
N#Cc1c(-c2ccc(Cl)cc2)ccn2nc(C3CCCCC3)nc12	-4%
COC1(OC)N=C(N)C2(C#N)C(c3cccc(Oc4ccccc4)c3)C12C#N (stereo not drawn)	0.4%

— PubChem BioAssay AID620 (Sanford-Burnham Center for Chemical Genomics, 2007)
